# Test results taken from PubChem BioAssay.
# Activity calls are given as the source filed them. Unless noted, no rule for the calls is given here.
# Assays:
# [1] = system: Neuropilin-2 / VEGF-C interaction (human); assay: inhibitors of NRP2–VEGF-C binding, biochemical, microplate binding format, z-score (AID 743281); settings: microplate NRP2/VEGF-C binding assay; stronger effect = lower value
# [2] = modulation of C. elegans fzo-1 (AID 1259413);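 also: fzo-1 mutant C. elegans worms in liquid wells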; settings: C. elegans fzo-1 modulator screen, mean read-out; stronger effect = higher value
# [3] = differential killing of epithelial or mesenchymal cells, primary screen, imaging, PC-3E GFP, TEM4-18 mCherry, co-culture (AID 1345086;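 active = compounds killing one labelled cell type while sparing the other, by normalised counts and ratio limits, not self-fluorescent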;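 as to all read-outs here: cells exposed to compound for 72 h before imaging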;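 as to red/green cell ratio (normalised): normalised mesenchymal count divided by normalised epithelial count so high means epithelial killing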); settings: imaging cell counts, at 1 µM; for red/green cell ratio (normalised): actives lie on both sides
# [4] = measured here: epithelial PC-3E GFP cell survival
# [5] = measured here: mesenchymal TEM4-18 mCherry cell survival
# [6] = counts scaled to control wells, 1 = unselective
compound,measurement,setting,value
CC12CC[C@H](O)CC1=CC[C@@H]1[C@@H]2CCC2(C)[C@H]1CC[C@]2(C)O (some centres undefined),outcome,[1],inactive
same,mean signal,[2],278 (inactive)
CC(C)(O)[C@@H]1[C@H]2OC(=O)[C@@H]1C1(O)C[C@H]3O[C@]34C(=O)O[C@H]2[C@]14C (some centres undefined) (tested in a mixture with another compound),outcome,[1],inactive
same,mean signal,[2],237 (inactive)
CC12CC[C@H]3[C@@H](CC=C4C[C@@H](O)CCC43C)[C@@H]1CCC2=O (some centres undefined),outcome,[1],inactive
same,mean signal,[2],245 (inactive)
CC[C@H](c1cccc(O)c1)[C@@H](C)CN(C)C,red/green cell ratio (normalised),[3],0.92 (inactive)
same,normalised cell number,[3]; [4],1.05
same,normalised cell number,[3]; [5],0.96
C=C1C[C@@H]2[C@H](CCC3(C)C(=O)CC[C@@H]23)C2(C)C=CC(=O)C=C12 (some centres undefined),outcome,[1],inactive
same,mean signal,[2],265 (inactive)
Fc1ccc(C2CCNCC2COc2ccccc2)cc1 (centres undefined),red/green cell ratio (normalised),[3]; [6],0.82 (inactive)
same,normalised cell number,[3]; [4],1.28
same,normalised cell number,[3]; [5],1.05
CCC(C)C(=O)O[C@@H]1C[C@@]2(C)[C@H](c3ccoc3)OC(=O)CC23OC2(C)OC34[C@H](OC(=O)C(C)C)C3(O)[C@@H](OC(=O)C5(C)OC5C)[C@@]5(C)C[C@]3(O)[C@@](C)([C@H]5CC(=O)OC)C14O2 (some centres undefined),red/green cell ratio (normalised),[3]; [6],1.06 (inactive)
same,normalised cell number,[3]; [4],0.98
same,normalised cell number,[3]; [5],1.04
CC12CCC(=O)C[C@@H]1CC[C@@H]1[C@@H]2CCC2(C)[C@H]1CC[C@]2(C)O (some centres undefined),outcome,[1],inactive
same,mean signal,[2],277 (inactive)
CC[C@H](C)/C=C(C)/C=C/C1=CC2=C(Cl)C(=O)[C@](C)(OC(C)=O)C(=O)C2=CO1,red/green cell ratio (normalised),[3]; [6],1 (inactive)
same,normalised cell number,[3]; [4],0.96
same,normalised cell number,[3]; [5],0.96
C[C@H]1COc2c(N3CCNCC3)c(F)cc3c(=O)c(C(=O)O)cn1c23,red/green cell ratio (normalised),[3]; [6],0.98 (inactive)
same,normalised cell number,[3]; [4],1.08
same,normalised cell number,[3]; [5],1.06
C[C@@H]1[C@H](O)[C@@H](C)/C=C/C=C/CC/C=C/C=C/C=C/C=C/[C@H](OC2O[C@H](C)[C@@H](O)[C@H](N)[C@@H]2O)C[C@@H]2O[C@](O)(C[C@@H](O)[C@H](O)CC[C@@H](O)C[C@@H](O)C[C@@H](O)CC(=O)O[C@H]1C)C[C@H](O)[C@H]2C(=O)O (some centres undefined),red/green cell ratio (normalised),[3]; [6],0.86 (inactive)
same,normalised cell number,[3]; [4],1.27
same,normalised cell number,[3]; [5],1.09
CC[C@]1(O)CC[C@H]2[C@@H]3CCC4=CCCC[C@@H]4[C@H]3CCC21C (some centres undefined),outcome,[1],inactive
same,mean signal,[2],230 (inactive)
CC12Cc3cn[nH]c3C[C@@H]1CC[C@@H]1[C@@H]2CCC2(C)[C@H]1CC[C@]2(C)O (some centres undefined),outcome,[1],inactive
same,mean signal,[2],229 (inactive)
C[C@]12C=CC(=O)C=C1CCC1C2CC[C@]2(C)C(=O)CCC12 (some centres undefined),red/green cell ratio (normalised),[3],1.05 (inactive)
same,normalised cell number,[3]; [4],1.06
same,normalised cell number,[3]; [5],1.12
C=C(C)CN1CC[C@]23c4c5ccc(O)c4O[C@H]2c2[nH]c4ccccc4c2CC3(O)C1C5 (some centres undefined),outcome,[1],inactive
same,mean signal,[2],243 (inactive)
O=[N+]([O-])c1ccc(CN2CCNCC2)cc1,red/green cell ratio (normalised),[3]; [6],0.74 (inactive)
same,normalised cell number,[3]; [4],1.45
same,normalised cell number,[3]; [5],1.07
O=C1NCC[C@@H]1O,red/green cell ratio (normalised),[3]; [6],0.9 (inactive)
same,normalised cell number,[3]; [4],1.14
same,normalised cell number,[3]; [5],1.03
C/C1=C\[C@@H](C)C/C=C/[C@H]2[C@@H]3O[C@]3(C)[C@@H](C)[C@H]3[C@H](Cc4c[nH]c5ccccc45)NC(=O)[C@]32C(=O)/C=C/C(=O)[C@@H]1O,red/green cell ratio (normalised),[3]; [6],0.89 (inactive)
same,normalised cell number,[3]; [4],1.11
same,normalised cell number,[3]; [5],1
CCC(C)C(=O)O[C@@H]1C[C@@]2(C)[C@H](c3ccoc3)OC(=O)CC23OC2(C)O[C@]14C1(C)[C@@H](CC(=O)OC)C5(C)CC1(O)[C@](O)(C5OC(=O)C1(C)OC1C)[C@@H](OC(C)=O)[C@]34O2 (some centres undefined),red/green cell ratio (normalised),[3]; [6],1.2 (inactive)
same,normalised cell number,[3]; [4],0.97
same,normalised cell number,[3]; [5],1.16
